Test [1] addresses Thyrotropin receptor (Homo sapiens) (UniProt P16473). The test can be described thus: qHTS assay to identify small molecule antagonists of the thyroid stimulating hormone receptor (TSHR) signaling pathway (AID 1259385; calls by dose curve; note: nearly all actives have a fitted effect of over 20% in size). A digest of the protocol: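 TSHR-HEK293 cells were plated and held 18 h at 37C/5% CO2, then given compound plus Ro20-1724 and stimulated with TSH at 1.5 ng/mL final. After 30 min at room temperature, cAMP was detected with cAMP-d2/anti-cAMP-cryptate (1 h) by fluorescence.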
On the technique in general: qHTS replaces the single test concentration by a dilution series.

For test [2], the target named is Progesterone receptor (Homo sapiens) (UniProt P06401). The test can be described thus: qHTS assay to identify small molecule agonists of the progesterone receptor (PR) signaling pathway (AID 1346784; calls by dose curve; note: nearly all actives have a fitted effect of over 30% in size). A digest of the protocol: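 Cells (PR-UAS-bla HEK 293T, GripTite) were plated in assay medium containing 2% charcoal-stripped FBS and incubated 6 hr. Test compounds in DMSO were added for 16 hr at 37C. FRET substrate was then loaded for 2 hr at room temperature before fluorescence reading.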
Sequence of Progesterone receptor (Homo sapiens) (P06401 whole entry, looked up): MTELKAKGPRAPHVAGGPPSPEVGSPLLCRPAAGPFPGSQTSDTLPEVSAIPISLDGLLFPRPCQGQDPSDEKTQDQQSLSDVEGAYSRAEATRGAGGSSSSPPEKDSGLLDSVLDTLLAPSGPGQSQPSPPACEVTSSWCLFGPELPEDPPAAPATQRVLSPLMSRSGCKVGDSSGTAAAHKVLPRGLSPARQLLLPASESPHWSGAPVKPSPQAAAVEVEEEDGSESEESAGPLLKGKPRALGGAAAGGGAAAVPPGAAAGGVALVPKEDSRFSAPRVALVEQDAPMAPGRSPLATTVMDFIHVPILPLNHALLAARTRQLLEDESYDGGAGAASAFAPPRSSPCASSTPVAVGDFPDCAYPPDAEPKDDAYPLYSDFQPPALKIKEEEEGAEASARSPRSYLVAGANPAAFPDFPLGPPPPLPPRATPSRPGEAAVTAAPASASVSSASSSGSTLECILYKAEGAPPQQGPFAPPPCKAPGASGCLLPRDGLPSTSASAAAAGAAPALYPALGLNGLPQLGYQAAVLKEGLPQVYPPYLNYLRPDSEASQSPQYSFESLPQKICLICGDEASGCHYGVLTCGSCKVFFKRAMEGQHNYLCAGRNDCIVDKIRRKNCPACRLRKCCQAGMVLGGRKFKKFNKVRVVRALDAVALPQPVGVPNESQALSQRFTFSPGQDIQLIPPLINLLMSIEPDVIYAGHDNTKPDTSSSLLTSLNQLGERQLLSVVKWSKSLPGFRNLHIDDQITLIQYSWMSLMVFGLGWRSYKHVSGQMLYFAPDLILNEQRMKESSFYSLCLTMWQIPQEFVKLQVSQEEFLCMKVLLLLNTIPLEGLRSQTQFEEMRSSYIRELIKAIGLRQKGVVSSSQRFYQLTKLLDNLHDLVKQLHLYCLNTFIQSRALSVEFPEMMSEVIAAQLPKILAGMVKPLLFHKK

For test [3] the target is unchanged. The test can be described thus: qHTS assay to identify small molecule antagonists of the progesterone receptor (PR) signaling pathway (AID 1346795; active = well fitted inhibition curve with a large enough effect in the signal ratio in the repeat runs, not every such curve was filed as active; the % refers to the signal ratio; note: potency is the fitted concentration of half-maximal effect). The gist of the method: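 Antagonist mode: compounds tested against 1 nM (final) promegestone stimulation in HEK293T cells expressing PR-UAS-bla reporter, 16 hr at 37C, 5% CO2; beta-lactamase activity detected via B/G FRET substrate after 2 hr at room temperature.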

Test [4] is described as follows: qHTS assay to identify small molecule antagonists of the progesterone receptor (PR) signaling pathway - cell viability counter screen (AID 1346798). Note: series mostly up to about 92 µM; nearly all actives have a fitted effect of over 50% in size. A digest of the protocol: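 Counter screen for cytotoxicity: viability of PR-UAS-bla HEK293T cells was measured with CellTiter-Glo luminescence following 16 hr compound exposure in the presence of R5020.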
Test [5] can be described thus: qHTS assay to identify small molecule agonists of the progesterone receptor (PR) signaling pathway - cell viability counter screen (AID 1346799; calls by dose curve; note: nearly all actives have a fitted effect of over 45% in size). The gist of the method: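 Cells (PR-UAS-bla HEK293T) are plated at 3,000/well in 2% charcoal-stripped FBS medium, rested 6 hr, dosed and incubated 16 hr at 37C. CellTiter-Glo is then added and luminescence measured after 30 min at room temperature.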

Test [6] is described as follows: qHTS assay to identify small molecule antagonists of the TGF-beta/Smad signaling pathway - cell viability counter screen (AID 1346824). Note: nearly all actives have a fitted effect of over 50% in size. The gist of the method: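 SBE-bla HEK 293T cells were plated overnight at 37 C, then given compounds in DMSO plus TGF-beta1 (added as 0.25 ng/mL solution) for 5 hr. After the bla read, CellTiter-Glo was added to the same wells and luminescence read after 30 min at room temperature.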

Test [7] in a line: qHTS assay to identify small molecule agonists of the TGF-beta/Smad signaling pathway - cell viability counter screen (AID 1346829). Note: top concentration of the series differs between compounds; nearly all actives have a fitted effect of over 45% in size. A digest of the protocol: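 Cytotoxicity counter screen: CellTiter-Glo luminescence (30 min, room temperature) measured in the SBE-bla HEK 293T reporter wells after 5 hr compound treatment at 37 C and the 2 hr substrate step.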
Test [8] in a line: qHTS assay to identify small molecule agonists of the TGF-beta/Smad signaling pathway (AID 1346859; active = well fitted activation curve with a large enough effect in the signal ratio in the repeat runs, not every such curve was filed as active; the % refers to the signal ratio; note: series mostly up to about 77 µM). The gist of the method:
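Reporter line: HEK 293T with stably integrated SBE-controlled beta-lactamase. Compound exposure lasts 5 hr at 37 C and 5% CO2; substrate loading follows for 2 hr at room temperature, with emission read at 460 and 530 nm.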

For test [9], the target named is Thyrotropin-releasing hormone receptor (Homo sapiens) (UniProt P34981). The test is described as follows: qHTS assay to identify small molecule antagonists of the thyrotropin-releasing hormone receptor (TRHR) signaling pathway (AID 1346877; active = well fitted inhibition curve with a large enough effect in the repeat runs, not every such curve was filed as active; note: series mostly up to about 51 µM). The gist of the method: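 TRHR-expressing HEK293 cells loaded with calcium dye for 2 h at 37 C; compounds pre-incubated 5 min at room temperature before TRH challenge at 1 nM final. Intracellular calcium fluorescence read kinetically for 3 min; 15 concentrations in triplicate.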
Sequence of Thyrotropin-releasing hormone receptor (Homo sapiens) (P34981 whole entry, looked up): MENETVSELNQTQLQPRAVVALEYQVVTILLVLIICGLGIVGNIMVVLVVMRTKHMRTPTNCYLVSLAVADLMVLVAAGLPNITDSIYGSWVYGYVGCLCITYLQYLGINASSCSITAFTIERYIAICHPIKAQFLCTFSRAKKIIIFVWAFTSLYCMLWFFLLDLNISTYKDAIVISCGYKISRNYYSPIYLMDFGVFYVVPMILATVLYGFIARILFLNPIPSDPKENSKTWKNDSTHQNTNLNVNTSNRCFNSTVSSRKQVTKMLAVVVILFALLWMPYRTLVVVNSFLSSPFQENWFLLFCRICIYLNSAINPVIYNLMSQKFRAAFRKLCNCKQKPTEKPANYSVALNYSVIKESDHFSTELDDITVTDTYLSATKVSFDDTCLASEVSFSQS

The target is the same in test [10]. The test is described as follows: qHTS assay to identify small molecule agonists of the thyrotropin-releasing hormone receptor (TRHR) signaling pathway (AID 1346891; calls by dose curve; note: series mostly up to about 58 µM). The gist of the method:
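Cells: TRHR-Hek293, seeded and incubated 18 h. Dye loading: 2 h at 37 °C. Compound added from DMSO stock by pin tool. Read-out: kinetic calcium fluorescence over 3 min.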

The nature of test [11]: Human pregnane X receptor (PXR) small molecule agonists, qHTS cell viability counter screen (AID 1346977). Note: nearly all actives have a fitted effect of over 50% in size. A digest of the protocol: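 Cytotoxicity counter screen run in the same wells as the PXR luciferase assay, using PXR-Luc HepG2 cells in charcoal-stripped serum medium. Viability: CellTiter-Fluor fluorescence after 24hr compound treatment.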
Test [12] in a line: Caspase-3/7 induction in HepG2 cells by small molecules, qHTS assay (AID 1346978). Note: nearly all actives have a fitted effect of over 15% in size. A digest of the protocol:
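Wild-type HepG2 cells (2,000/well) were settled 5 h at 37 C, 5% CO2, then exposed to compounds in DMSO for 17 h. Caspase-3/7 activity was read by luminescence 30 min after adding Caspase-Glo 3/7 reagent at room temperature.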

Test [13] is described as follows: Caspase-3/7 induction in CHO-K1 cells by small molecules, qHTS assay (AID 1346980). Note: nearly all actives have a fitted effect of over 15% in size. A digest of the protocol: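 Wild-type cells were seeded at 1,500 per well and settled 5 hr at 37 C, 5% CO2, then exposed to DMSO-dissolved compounds for 17 hr. Caspase-Glo 3/7 reagent was added, and luminescence was read after 30min at room temperature.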
Test [14] in a line: Caspase-3/7 induction in HepG2 cells by small molecules, qHTS cell viability counter screen (AID 1346981). Note: series mostly up to about 92 µM; nearly all actives have a fitted effect of over 30% in size. A digest of the protocol:
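Wild-type HepG2 cells, 2,000/well, settled 5 hr at 37 C, 5% CO2 before compound addition. Viability read by CellTiter-Fluor fluorescence, reagent added after 16 hr compound exposure, then 1 hr at 37C, in the same wells as the caspase read.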

Test [15] has as its target Nuclear receptor subfamily 1 group I member 2 (Homo sapiens) (UniProt O75469). The test can be described thus: Human pregnane X receptor (PXR) small molecule agonists, qHTS assay (AID 1346982). Note: nearly all actives have a fitted effect of over 35% in size. Note: potency is the fitted concentration of half-maximal effect. The gist of the method: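 PXR-Luc HepG2 reporter cells (CYP3A4-driven luciferase) in 5% charcoal-stripped FBS medium, plated 5 h before compound addition, then treated 24 h at 37C. Luciferase read by ONE-Glo luminescence after 30 min at room temperature.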

For test [16], the target named is Nuclear receptor subfamily 1 group I member 2 (Rattus norvegicus) (UniProt Q9R1A7). The test is described as follows: Rat pregnane X receptor (rPXR) activation by small molecules, qHTS assay (AID 1346983). Note: nearly all actives have a fitted effect of over 20% in size. The settings on record: rPXR luciferase reporter cells, One-Glo luminescence, 24 h; hits give high values. The gist of the method: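 Cell-based rPXR luciferase reporter assay, 2,000 cells per well, rested 5hr at 37 C before compound addition in DMSO, then 24 hr at 37 C. One-Glo reagent was added and luminescence read after 30 min at room temperature.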
Sequence of Nuclear receptor subfamily 1 group I member 2 (Rattus norvegicus) (Q9R1A7 whole entry, looked up): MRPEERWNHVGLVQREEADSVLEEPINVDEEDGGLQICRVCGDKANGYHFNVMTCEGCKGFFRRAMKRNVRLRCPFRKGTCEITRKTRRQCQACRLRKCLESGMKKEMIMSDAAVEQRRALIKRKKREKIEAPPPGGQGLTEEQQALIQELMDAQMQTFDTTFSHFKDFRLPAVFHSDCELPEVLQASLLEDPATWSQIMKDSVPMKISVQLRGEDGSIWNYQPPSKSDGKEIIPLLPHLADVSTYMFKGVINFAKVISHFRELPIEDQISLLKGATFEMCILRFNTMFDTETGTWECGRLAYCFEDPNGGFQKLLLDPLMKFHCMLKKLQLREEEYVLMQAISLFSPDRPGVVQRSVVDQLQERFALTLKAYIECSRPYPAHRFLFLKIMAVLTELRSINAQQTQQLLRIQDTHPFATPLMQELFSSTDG

Test [17] concerns the target Nuclear receptor subfamily 1 group I member 2 (Homo sapiens) (UniProt O75469). The test is described as follows: CYP3A4 induction through human pregnane X receptor (PXR) by small molecules, qHTS assay (AID 1346984). Note: nearly all actives have a fitted effect of over 40% in size. The gist of the method: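 DPX-2 HepG2 cells carrying a PXR response element and CYP3A4-promoter luciferase construct, treated with compounds 24 hr at 37C. Then P450-Glo CYP3A4 Luciferin-IPA substrate (3uM final) for 3 hr at 37C, One-Glo added, luminescence read.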

Test [18] has the same target. The test can be described thus: Human pregnane X receptor (PXR) activation by small molecules, qHTS assay (AID 1346985). Note: nearly all actives have a fitted effect of over 40% in size. The gist of the method: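 DPX-2 cells (HepG2 co-transfected with a PXR response element and a CYP3A4-promoter luciferase construct) were seeded at 2,000 per well, rested 5 hr at 37C, then exposed to DMSO-dissolved compounds for 24 hr. Activation was read as luciferase luminescence.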

Test [19] in a line: Caspase-3/7 induction in CHO-K1 cells by small molecules, qHTS cell viability counter screen (AID 1346979). Note: nearly all actives have a fitted effect of over 35% in size. A digest of the protocol:
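Cytotoxicity counter screen run in parallel with the caspase-3/7 assay: CHO-K1 cells, 16hr compound treatment at 37C, then CellTiter-Fluor for 1hr before fluorescence reading.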

Test [20] in a line: qHTS assay to identify small molecule agonists of the estrogen receptor alpha (ER-alpha) signaling pathway in the presence of an antagonist - cell viability counter screen (AID 1259386).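 Note: series mostly up to about 92 µM; cells exposed to compounds for 22 h at 37 °C before the viability read; nearly all actives have a fitted effect of over 30% in size.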 A digest of the protocol: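 Cell viability in VM7Luc4E2 cells (endogenous full-length ER-alpha) measured by CellTiter-Fluor fluorescence in the same wells as the luciferase screen. Cells pre-cultured 5 days in charcoal-stripped serum, then treated 22 h with compounds at 15 concentrations plus 10.0nM ICI-182,780.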

SMILES strings stand for the structures. Values without a mark were called inactive. Inconclusive results are not listed. Calls of active or inactive are those of the source. Unless noted, calls come from the whole dose curve; as a rule, active = well fitted curve in the direction sought with a large enough effect in the repeat runs; inconclusive = weak or mixed curves; inactive = no such curve, though single readings can be large; an effect the other way counts as inactive or inconclusive.
% is set by controls: 0 for no effect and ±100 for the full control effect.

Sequence of Nuclear receptor subfamily 1 group I member 2 (Homo sapiens) (O75469 whole entry, looked up): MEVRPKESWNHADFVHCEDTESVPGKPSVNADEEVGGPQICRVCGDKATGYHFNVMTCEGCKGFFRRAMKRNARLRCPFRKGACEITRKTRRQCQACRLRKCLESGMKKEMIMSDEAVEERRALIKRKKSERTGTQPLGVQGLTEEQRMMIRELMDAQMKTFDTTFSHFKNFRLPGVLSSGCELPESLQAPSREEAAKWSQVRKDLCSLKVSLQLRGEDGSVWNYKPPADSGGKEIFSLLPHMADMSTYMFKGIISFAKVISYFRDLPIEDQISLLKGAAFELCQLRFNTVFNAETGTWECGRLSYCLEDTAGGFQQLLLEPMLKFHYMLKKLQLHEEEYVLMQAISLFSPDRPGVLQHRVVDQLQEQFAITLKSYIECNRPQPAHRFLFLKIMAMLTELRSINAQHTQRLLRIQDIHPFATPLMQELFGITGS
Sequence of Thyrotropin receptor (Homo sapiens) (P16473 whole entry, looked up): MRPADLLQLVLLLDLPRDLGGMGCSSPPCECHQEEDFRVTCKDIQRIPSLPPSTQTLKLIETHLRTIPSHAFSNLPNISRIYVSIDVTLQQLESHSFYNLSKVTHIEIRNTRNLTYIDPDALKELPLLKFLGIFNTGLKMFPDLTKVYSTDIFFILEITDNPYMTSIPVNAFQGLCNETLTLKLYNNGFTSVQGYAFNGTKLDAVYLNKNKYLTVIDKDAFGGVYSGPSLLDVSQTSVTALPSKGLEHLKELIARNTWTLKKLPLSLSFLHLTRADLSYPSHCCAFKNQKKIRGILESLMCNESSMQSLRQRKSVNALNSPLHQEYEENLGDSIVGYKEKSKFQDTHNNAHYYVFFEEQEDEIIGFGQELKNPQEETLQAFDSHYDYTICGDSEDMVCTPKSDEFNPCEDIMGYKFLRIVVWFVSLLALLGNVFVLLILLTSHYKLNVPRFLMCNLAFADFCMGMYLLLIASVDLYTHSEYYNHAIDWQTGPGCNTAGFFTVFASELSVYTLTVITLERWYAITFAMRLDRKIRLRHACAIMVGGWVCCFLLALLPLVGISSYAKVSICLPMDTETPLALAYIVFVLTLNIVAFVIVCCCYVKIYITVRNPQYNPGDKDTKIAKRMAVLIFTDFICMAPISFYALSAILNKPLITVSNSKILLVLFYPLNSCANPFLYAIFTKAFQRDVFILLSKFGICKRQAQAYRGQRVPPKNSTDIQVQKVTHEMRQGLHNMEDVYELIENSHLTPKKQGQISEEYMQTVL

On to `Cc1cccc(C)c1NC(=O)c1ccccc1C(=O)O`, for which the compound was called inactive in test [1], in [6], in test [7], in test [8], in test [9] and in [10]. In test [13], the compound was called inactive. Further, the Potency entry in test [2], in test [3], in test [4], in [5], in test [11] and in test [12] was “inactive” in each case. The Potency entry in test [14], in test [15], in test [17] and in test [18] was “inactive” in each case. The max activation in [16] was -1.88%.

As for `CN1C(C)(C)CCCC1(C)C`, the compound was classed as inactive in test [1], in test [7], in [8], in test [9], in test [10] and in [13]. The Potency entry in test [2], in [5], in [11], in test [12], in test [19] and in test [14] was “inactive” in each case. Also, in test [15], the Potency entry was “inactive”.

As for `CCOc1cc([N+](=O)[O-])c(OCC)cc1N1CCOCC1`, the result in test [1], in [6], in test [7], in [9], in test [10] and in [13] was inactive. For the same compound, the Potency result in [2], in [4], in [11] and in test [12] was “inactive” in each case. Also, in test [3], the Potency was 27.3 µM (active).

For `CC(=O)c1ccc2c(c1)Cc1ccccc1-2`, the Potency result in test [20], in [2], in test [4], in test [5], in [12] and in test [19] was “inactive” throughout. In addition, the Potency result in test [14] is “inactive”. Further, the Potency in test [3] is 12.2 µM (active). Moreover, the compound was called inactive in test [6], in test [7], in test [8], in test [9], in [10] and in [13].

On to `O=C(CS(=O)Cc1ccco1)NC/C=C\COc1cc(CN2CCCCC2)ccn1` (stereo not given), for which the compound was called inactive in test [1], in [6], in [7], in [8], in test [9] and in test [10]. The result in [13] was inactive. Moreover, the Potency entry in test [2], in [3], in test [4], in test [5], in test [11] and in test [12] was “inactive” in each case. Further, the Potency result in [19], in [15], in [17] and in [18] was “inactive” in each case. For the same compound, in [16], the max activation is -0.727%.

For the compound `CC(C)=O`, the result in [1], in [6], in [7], in test [8], in [9] and in test [10] was inactive. For the same compound, in test [13], the result was inactive. The Potency entry in [3], in test [4], in [5], in [11], in [12] and in test [19] was “inactive” in each case. Further, the Potency entry in [14] is “inactive”. Further, in [16], the max activation was -0.452%.

On to `O=C(Nc1ccc(Cl)c(Cl)c1)C1CC1`, for which the result in test [1], in test [6], in test [7], in [8], in test [9] and in [10] was inactive. For the same compound, in [13], the result was inactive. In addition, the Potency entry in test [2], in test [4], in test [11], in test [12], in [14] and in test [17] was “inactive” each time. The Potency in [15] was 29.8 µM (active). The max activation in [16] is -0.7%.

Consider `C=CC(OCC)OCC`, for which the Potency entry in [20], in test [2], in test [3], in test [4], in test [5] and in test [11] was “inactive” in each case. Moreover, the Potency result in [12], in test [19], in test [14] and in [15] was “inactive” each time. Besides, the outcome in test [6], in test [7], in [8], in [9], in test [10] and in test [13] was inactive.
